Here are results for 39 compounds from PubChem BioAssay.

Measured potencies and affinities stand elsewhere. Calls of active or inactive are those of the source.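 How the source made its calls, unless noted: active means a fitted half-maximal concentration no higher than twice the top valid tested dose, with signal falling as cells die; inconclusive means flat curve between -70% and -30%, or poor fit; inactive means the rest, including signal rising instead of falling.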

The first assay can be described thus: viability loss in HepG2 hepatoma cells – cell-based, cherry-picks, set 2, cytotoxicity control, dose response (AID 687002;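 active means a dose-response fit showing signal loss, with half-maximal concentration no higher than twice the top tested dose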). To be noted: ATP luminescence (CellTiter-Glo), 48 h; series mostly up to 26 µM. (Cellular ATP, detected with luciferase, serves as a proxy for viable cell number.)
Turning to `Cc1cccc(C)c1NC(=O)CN1CCN(C(=O)CNC(=O)c2ccc(N3CCCC3=O)cc2)CC1`, the result was inactive.

Regarding `COc1cccc(S(=O)(=O)N(C)C[C@@H]2Oc3ncc(-c4cccc(F)c4)cc3C(=O)N([C@H](C)CO)C[C@@H]2C)c1`, the compound was called inactive.

Consider `Cc1cccc(C)c1NC(=O)CN1CCCC1`, for which the call was inactive.

On to `CC(C)NC(=O)Nc1ccc2c(c1)CC(=O)N([C@@H](C)CO)C[C@@H](C)[C@@H](CN(C)S(=O)(=O)c1ccc(Cl)cc1)O2`, for which the compound was classed as inactive.

Consider `O=C(C[C@@H]1C[C@@H]2c3cc(NC(=O)C4CCC4)ccc3O[C@@H]2[C@H](CO)O1)NCc1cccc(F)c1`, for which the outcome was inactive.

`CC(=O)NNC(=O)CSc1nnc(-c2ccccc2)c(-c2ccccc2)n1`: the compound was called inactive.

With `CC(C)NC(=O)N(C)C[C@@H]1OCCCC[C@@H](C)Oc2ccc(NC(=O)c3ccccc3)cc2C(=O)N([C@H](C)CO)C[C@H]1C`, the compound was called inactive.

On to `C/C=C/c1ccc([C@@H]2[C@@H](CNC(=O)C3CC3)N(C(=O)CC)[C@H]2CO)cc1`, for which the compound was classed as inactive.

Another assay can be described thus: viability loss in HeLa cells – cell-based, ATP luminescence, cherry-pick samples, cytotoxicity control, dose response (AID 687004). To be noted: ATP luminescence (CellTiter-Glo), 48 h; series mostly up to 26 µM.
Take `C[C@@H]1CN([C@@H](C)CO)C(=O)c2cccc(NC(=O)C3CC3)c2O[C@@H]1CN(C)C`: the result was inactive.

Turning to `C[C@H]1CCCCO[C@H](CN(C)C(=O)c2ccncc2)[C@@H](C)CN([C@@H](C)CO)C(=O)c2cc(NC(=O)Cc3ccccc3)ccc2O1`, the compound was called inactive.

For the compound `O=C(O)C/C(=C\c1cccc(NC(=O)c2ccccc2Cl)c1)c1nc2ccccc2s1`, the call was inactive.

Consider `C[C@@H]1CN([C@@H](C)CO)C(=O)c2cccc(NC(=O)Nc3ccccc3)c2O[C@H]1CN(C)S(=O)(=O)c1cn(C)cn1`, for which the result was inactive.

On to `O=C(CN(c1ccccc1)S(=O)(=O)c1ccc(F)cc1)NC1CCS(=O)(=O)C1` (configuration not stated), for which the compound was called inactive.

As to `Cc1ccc(C)c(NC(=O)C2(C)CCCN2C(=O)C(C)C)c1` (configuration not stated), the result was inactive.

With `COc1ccc(CN(C)C[C@@H]2Oc3c(NC(=O)Nc4cccc5ccccc45)cccc3C(=O)N([C@@H](C)CO)C[C@@H]2C)cc1`, the call was inactive.

Take `C[C@H](CO)N1C[C@H](C)[C@H](CN(C)C(=O)Nc2cccc3ccccc23)Oc2ccc(NC(=O)Nc3ccccc3)cc2C1=O`: the result was inactive.

For the compound `C[C@@H]1CCCCO[C@H](CN(C)C(=O)Nc2ccc(F)cc2)[C@H](C)CN([C@@H](C)CO)C(=O)c2cc(NS(=O)(=O)c3ccc(Cl)cc3)ccc2O1`, the compound was called inactive.

As to `CCS(CC)=NS(=O)(=O)c1ccc(NC(C)=O)cc1`, the call was inactive.

As for `Cc1ccc(NC(=O)C2(C)CCN2C(=O)CC2CC2)cc1C` (configuration not stated), the call was inactive.

On to `CCNC(=O)Nc1ccc2c(c1)C(=O)N(C)[C@H]1CC[C@H](CC(=O)N[C@@H](C)c3ccccc3)O[C@H]1CO2`, for which the call was inactive.

On to `Cc1noc(C)c1NC(=O)Nc1ccc2c(c1)C(=O)N(C)[C@H]1CC[C@H](CC(=O)N[C@H]3CCN(Cc4ccccc4)C3)O[C@H]1CO2`, for which the compound was classed as inactive.

`C[C@H](CO)N1C[C@H](C)[C@H](CN(C)C(=O)c2ccccn2)Oc2ncc(-c3ccccc3)cc2C1=O`: the call was inactive.

On to `C[C@H]1CCCCO[C@@H](CN(C)C(=O)c2ccccc2)[C@@H](C)CN([C@@H](C)CO)C(=O)c2cc(NC(=O)c3ccncc3)ccc2O1`, for which the compound was classed as inactive.

On to `COc1ccc(NC(=O)Nc2ccc3c(c2)C(=O)N([C@@H](C)CO)C[C@@H](C)[C@H](CN(C)C(=O)Cc2ccccc2)OCCCC[C@H](C)O3)cc1`, for which the outcome was inactive.

Turning to `Cc1cc(C)c(NC(=O)C(C)N2CCCCCC2)c(C)c1` (configuration not stated), the compound was classed as inactive.

Regarding `N#Cc1ccc(C23CC4(C2)[C@H](CN(Cc2ccc(-c5ccccc5)cc2)[C@@H]4c2ccccc2)C3c2ccc(C(F)(F)F)cc2)cc1` (some centres not stated), the outcome was inactive.

For the compound `C[C@@H]1CN([C@H](C)CO)C(=O)c2c(c3ccccc3n2C)-c2ccccc2CO[C@H]1CN(C)S(=O)(=O)c1cccs1`, the compound was called inactive.

`C[C@H]1CN([C@@H](C)CO)C(=O)Cc2cc(NC(=O)CCCCCC(=O)Nc3ccccc3N)ccc2O[C@H]1CN(C)C(=O)Nc1ccccc1`: the result was inactive.

With `C[C@@H]1CCCCO[C@@H](CN(C)S(=O)(=O)c2cccs2)[C@H](C)CN([C@@H](C)CO)C(=O)c2cc(NC(=O)CCC(F)(F)F)ccc2O1`, the outcome was inactive.

As for `CCC(=O)N1[C@@H]2Cn3c(cccc3=O)[C@H]1[C@@H](C(=O)NCc1ccccc1)[C@@H]2CO`, the outcome was inactive.

As to `CCC(=O)N1C[C@H](O)COC[C@@H]2O[C@@H](CC(=O)NCc3ccccc3Cl)CC[C@H]21`, the compound was called inactive.

With `COCC#Cc1cnc2c(c1)C(=O)N([C@H](C)CO)C[C@H](C)[C@H](CN(C)C(=O)C1CC1)O2`, the call was inactive.

Turning to `O=C(C[C@H]1CC[C@H](NC(=O)Nc2ccc(C(F)(F)F)cc2)[C@H](CO)O1)NCc1cccc(F)c1`, the outcome was inactive.

Regarding `C[C@@H]1CCCCO[C@H](CN(C)Cc2ccncc2)[C@@H](C)CN([C@H](C)CO)C(=O)c2cc(N(C)C)ccc2O1`, the result was inactive.

`Cc1noc(C)c1NC(=O)Nc1ccc2c(c1)C(=O)N([C@H](C)CO)C[C@@H](C)[C@H](CN(C)C(=O)Nc1ccc(F)cc1)OCCCC[C@@H](C)O2`: the compound was classed as inactive.

`CC(C)NC(=O)Nc1cccc2c1O[C@H](CN(C)C)[C@H](C)CN([C@H](C)CO)C2=O`: the call was inactive.

For the compound `CO[C@@H]1CC[C@@H]2CCOc3c(C#N)cccc3C(=O)N(C)C[C@H](c3ccccc3)CC(=O)N(C)C[C@@H]1O2`, the compound was called inactive.

Take `O=C(C[C@@H]1CC[C@H]2[C@@H](COC[C@@H](O)CN2Cc2ccc(Cl)cc2)O1)NCc1cccc(F)c1`: the result was inactive.

With `C[C@@H]1CCCCO[C@@H](CN(C)Cc2ccncc2)[C@@H](C)CN([C@H](C)CO)C(=O)c2cc(NC(=O)c3ccncc3)ccc2O1`, the outcome was inactive.

As for `Cc1cccc(C)c1NC(=O)CN1CCN(C(=O)CNC(=O)c2ccc(N3CCCC3=O)cc2)CC1`, the call was inactive.

For the compound `COc1cccc(S(=O)(=O)N(C)C[C@@H]2Oc3ncc(-c4cccc(F)c4)cc3C(=O)N([C@H](C)CO)C[C@@H]2C)c1`, the call was inactive.

On to `Cc1cccc(C)c1NC(=O)CN1CCCC1`, for which the outcome was inactive.

For `CC(C)NC(=O)Nc1ccc2c(c1)CC(=O)N([C@@H](C)CO)C[C@@H](C)[C@@H](CN(C)S(=O)(=O)c1ccc(Cl)cc1)O2`, the result was inactive.

Regarding `O=C(C[C@@H]1C[C@@H]2c3cc(NC(=O)C4CCC4)ccc3O[C@@H]2[C@H](CO)O1)NCc1cccc(F)c1`, the outcome was inactive.

Regarding `CC(=O)NNC(=O)CSc1nnc(-c2ccccc2)c(-c2ccccc2)n1`, the compound was called inactive.

With `CC(C)NC(=O)N(C)C[C@@H]1OCCCC[C@@H](C)Oc2ccc(NC(=O)c3ccccc3)cc2C(=O)N([C@H](C)CO)C[C@H]1C`, the call was inactive.

`C/C=C/c1ccc([C@@H]2[C@@H](CNC(=O)C3CC3)N(C(=O)CC)[C@H]2CO)cc1`: the call was inactive.
